Measured values taken from ChEMBL document CHEMBL3433997, “St. Jude Leishmania screening dataset” (2016).

Assays:
Type in all cases: functional
[1] = target: Solute carrier family 2, facilitated glucose transporter member 1 (Homo sapiens) (UniProt P11166); assay: ST_JUDE_LEISH: Cytotoxicity at 2uM final concentration against transgenic Leishmania Mexicana promastigotes LmGLUT1 that are glucose transport deficient and complemented with the human glucose transporter GLUT1. Activity is measured by DNA content using SYBR green in vitro
[2] = target: Hexose transporter 1 (Plasmodium falciparum) (UniProt O97467); assay: ST_JUDE_LEISH: Cytotoxicity at 2uM final concentration against transgenic Leishmania Mexicana promastigotes LmPfHT that are glucose transport deficient and complemented with the Plasmodium falciparum hexose transporter. Activity is measured by DNA content using SYBR green in vitro
[3] = target: Glucose transporter (Leishmania mexicana) (UniProt O61059); assay: ST_JUDE_LEISH: Cytotoxicity at 2uM final concentration against transgenic Leishmania Mexicana promastigotes LmGT2 that are glucose transport deficient and complemented with the L. Mexicana glucose transporter 2. Activity is measured by DNA content using SYBR green in vitro

Sequence of Solute carrier family 2, facilitated glucose transporter member 1 (Homo sapiens) (P11166 whole entry): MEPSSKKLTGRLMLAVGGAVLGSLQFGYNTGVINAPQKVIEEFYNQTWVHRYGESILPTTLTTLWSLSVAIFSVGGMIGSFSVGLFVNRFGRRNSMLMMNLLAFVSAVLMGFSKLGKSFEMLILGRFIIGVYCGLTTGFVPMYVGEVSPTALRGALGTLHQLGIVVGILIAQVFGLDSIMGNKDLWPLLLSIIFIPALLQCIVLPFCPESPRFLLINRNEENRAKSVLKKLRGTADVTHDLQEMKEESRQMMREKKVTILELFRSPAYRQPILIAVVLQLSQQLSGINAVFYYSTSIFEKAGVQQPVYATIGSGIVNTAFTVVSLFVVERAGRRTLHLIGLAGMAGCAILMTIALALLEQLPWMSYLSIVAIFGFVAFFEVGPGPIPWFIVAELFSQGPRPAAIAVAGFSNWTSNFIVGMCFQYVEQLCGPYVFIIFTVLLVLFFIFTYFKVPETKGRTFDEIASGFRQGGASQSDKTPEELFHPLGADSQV

CC(=O)Nc1cccc(CNc2cc(C)nc(Nc3ccc(C)cc3)n2)c1
inhibition [1]: 9.07%
inhibition [2]: 8.32%
inhibition [3]: 0.76%

N#Cc1ccc(N2CCN(Cc3ccc(-c4ccc(-c5nc6cc(C(F)(F)F)ccc6[nH]5)s4)cc3)CC2)nc1
inhibition [1]: 2.33%
inhibition [2]: 1.76%
inhibition [3]: 0.96%

O=C(N[C@@H](CC1CCCCC1)C(=O)NCc1cccc2ccccc12)c1ccc(O)c(-c2ccc(Cl)c(Cl)c2)c1
inhibition [1]: 2.54%
inhibition [2]: 2.25%
inhibition [3]: 2.22%

Cc1[nH]cnc1Cc1ccc2c(c1O)c1ccccc1n2C
inhibition [1]: 2.71%
inhibition [2]: -0.2%
inhibition [3]: -0.18%

Cc1cc2c(cc1C(F)(F)F)N(C(=O)Nc1cc(C(=O)NCCN(C)C)cc(C(F)(F)F)c1)CC2
inhibition [1]: 4.3%
inhibition [2]: 2.66%
inhibition [3]: 3.69%

CC(=NNC(S)=Nc1ccccc1Cl)c1ccccn1
inhibition [1]: 18.6%
inhibition [2]: 19.6%
inhibition [3]: 12.2%

CCn1c2ccccc2c2cc(Cc3cnc(N)nc3N)ccc21
inhibition [1]: 9.49%
inhibition [2]: 8.51%
inhibition [3]: 3.47%

Cc1cccc2nc(-c3ccc(-c4ccc(CNCCCN5CCCC5=O)cc4)cc3)[nH]c12
inhibition [1]: 7.88%
inhibition [2]: 5.8%
inhibition [3]: 4.42%

Cc1ccc(NCc2cccc(F)c2)cc1S(=O)(=O)N[C@@H]1CCN(C#N)C1
inhibition [1]: 7.1%
inhibition [2]: 3.53%
inhibition [3]: 1.18%

CCOC(=O)CNC(=O)c1cc(=O)c2ccccc2o1
inhibition [1]: 0.86%
inhibition [2]: 0.78%
inhibition [3]: 0.44%

O=C(c1cc(C(=O)NC2CCCCC2)c(=O)n(C2CCCCC2)c1)c1cc(F)ccc1O
inhibition [1]: 2.83%
inhibition [2]: 1.22%
inhibition [3]: 1.41%

CCCNC(=O)C1CCN(C(c2ccc(Cl)cc2)c2ccc(Cl)cc2)CC1
inhibition [1]: -0.62%
inhibition [2]: 2.95%
inhibition [3]: 0.49%

O=C(Nc1cccc(CN2CCCN(Cc3ccccc3)CC2)c1)c1ccc(-c2ccccc2)cc1
inhibition [1]: 3%
inhibition [2]: 4.14%
inhibition [3]: -0.61%

CC[C@]1(C)C[C@@H](NC(=O)NC(=O)c2ccc(OC)cc2)[C@]2(C)[C@H](C)CC[C@]3(CCC(=O)[C@H]32)[C@@H](C)[C@@H]1OC(=O)NC(=O)c1ccc(OC)cc1
inhibition [1]: 7.7%
inhibition [2]: 5.47%
inhibition [3]: 7.04%

O=C(CCCCCNC(=O)c1ccc(O)c(-c2ccc(Cl)c(Cl)c2)c1)NCc1cccc(C(F)(F)F)c1
inhibition [1]: -1.4%
inhibition [2]: -1.74%
inhibition [3]: -4.05%

c1ccc(Oc2ccc(Nc3ccnc4cc(-c5ccc(CN6CCCCC6)o5)ccc34)cc2)nc1
inhibition [1]: -2.19%
inhibition [2]: -1.27%
inhibition [3]: 0.73%

COCc1nc(-c2ccccc2)nc(N2CCN(C(=O)NC(C)C)CC2)c1Cc1ccccc1F
inhibition [1]: 8.3%
inhibition [2]: 6.85%
inhibition [3]: 6.8%

N#Cc1ccc(N/C(=N\c2ccccc2Br)N(C2CCCCC2)C2CCCCC2)c(O)c1
inhibition [1]: 6.11%
inhibition [2]: 4.65%
inhibition [3]: 5.56%

CC(C)Oc1cc2c(cc1NS(=O)(=O)c1ccc(-c3ccc(Cl)cc3)cc1)CCN(C)CC2
inhibition [1]: 2.55%
inhibition [2]: 7.31%
inhibition [3]: 4.31%

CCc1ccc2c(c1O)CCN(C)C2Cc1ccccc1Cl (stereo unspecified)
inhibition [1]: 8.14%
inhibition [2]: 5.29%
inhibition [3]: 11.8%

Cc1ccc2[nH]c(Nc3ccc(Nc4nc5cc(C)ccc5[nH]4)c(C)c3)nc2c1
inhibition [1]: 0.87%
inhibition [2]: 2.18%
inhibition [3]: 0.88%

CN1CCN(CCCN(Cc2csc(-c3ccc(CNCc4ccccc4)cc3)n2)S(=O)(=O)c2ccccc2)CC1
inhibition [1]: 12.2%
inhibition [2]: 15.3%
inhibition [3]: 4.53%

CC[C@H]1CN(Cc2cccc(O)c2)CC[C@H]1CCCc1ccnc2ccc(O)cc12
inhibition [1]: 4.31%
inhibition [2]: 4.23%
inhibition [3]: 3.98%

Fc1cc(CN2CCCC2)ccc1OCCCN1CCN(c2cccc(Cl)c2Cl)CC1
inhibition [1]: 4.56%
inhibition [2]: 5.47%
inhibition [3]: 4.5%

Cc1noc(C)c1-c1cccc(CNCc2ccc(-c3ccc(-c4nc5cccc(C)c5[nH]4)cc3)cc2)c1
inhibition [1]: 2.03%
inhibition [2]: 0.15%
inhibition [3]: -0.62%

CN1CCC(NCc2ccc(-c3ccc(C(F)(F)F)cc3)cc2)CC1
inhibition [1]: -0.71%
inhibition [2]: -0.76%
inhibition [3]: 0.62%

CNCCNCc1ccc(-c2cccc(-c3nc4cc(C(F)(F)F)ccc4[nH]3)c2)cc1
inhibition [1]: 3.52%
inhibition [2]: 0.66%
inhibition [3]: 1.45%

CC(C)c1ccc(CN(C)CCCCNC(=O)c2ccc(NC(=O)c3ccc(Cl)cc3)cc2)cc1
inhibition [1]: -0.05%
inhibition [2]: -0.96%
inhibition [3]: -1.07%

CN=C(N)c1ccc(NC(=O)C=Cc2ccc(C(=O)Nc3ccc(C(N)=NC)cc3)cc2)cc1
inhibition [1]: 9.91%
inhibition [2]: 15.9%
inhibition [3]: 4.6%

COc1ccc2[nH]c(C)cc(=NN=Cc3ccc(F)cc3)c2c1
inhibition [1]: 4.47%
inhibition [2]: 5.21%
inhibition [3]: 1.88%

Cc1cc(N2CCCN(C)CC2)nc(Nc2ccc(Cl)cc2)n1
inhibition [1]: 1.53%
inhibition [2]: 1.73%
inhibition [3]: 2.54%

O=C(Nc1ccc(F)cc1F)NC1CCN(c2ccnc3cc(Cl)ccc23)C1 (stereo unspecified)
inhibition [1]: 6.88%
inhibition [2]: 7.63%
inhibition [3]: 6.34%

CC(C)COc1ccc(Cl)cc1Cc1ccc(-c2nc3ccc(C(F)(F)F)cc3[nH]2)o1
inhibition [1]: 0.04%
inhibition [2]: 0.46%
inhibition [3]: 2.13%

CC(C)C[C@@H](C(=O)N[C@H](C(=O)Nc1nccs1)C(C)(C)C)[C@H](CCC(F)(F)F)N(O)C=O
inhibition [1]: 4.27%
inhibition [2]: 6.41%
inhibition [3]: 4.07%

Cc1sc2ccc(Cl)cc2c1S(=O)(=O)Nc1ccc2nccc(N3CC(C)NC(C)C3)c2c1 (stereo unspecified)
inhibition [1]: 3.66%
inhibition [2]: 4.16%
inhibition [3]: 6.32%

CCOc1cc(C(=O)NC2CCN(Cc3ccccc3)C2)ccc1-c1nc2cc(Cl)ccc2[nH]1 (stereo unspecified)
inhibition [1]: 6.92%
inhibition [2]: 3.47%
inhibition [3]: 6.92%

CC(=NO)C1=C(O)C(c2ccccc2)N(c2ccccc2)C1=O (stereo unspecified)
inhibition [1]: 1.86%
inhibition [2]: 2.06%
inhibition [3]: 1.72%

COC(=O)c1ccc(NC(=O)Nc2ccc(Cn3ncc(N4CCCNCC4)c(Cl)c3=O)cc2)cc1
inhibition [1]: -0.9%
inhibition [2]: 0.77%
inhibition [3]: -0.5%

COc1ccc(CNCc2cccc(-c3ccc(-c4nc5cccc(C)c5[nH]4)s3)c2)cc1
inhibition [1]: 3.18%
inhibition [2]: 2.97%
inhibition [3]: 2.36%

Nc1nc(Nc2cccc(O)c2)nc2ccccc12
inhibition [1]: 6.67%
inhibition [2]: 9.29%
inhibition [3]: 1.22%

COc1ccc(CCn2c(C3CCCCC3)nc3oc4ccccc4c(=O)c3c2=O)cc1
inhibition [1]: 3%
inhibition [2]: 5.28%
inhibition [3]: -0.12%

c1cc(CNC2CCCC2)cc(-c2ccc(CNc3ccc4ncccc4c3)cc2)c1
inhibition [1]: -0.78%
inhibition [2]: 0.28%
inhibition [3]: -2.51%

CN1CCN(CCCCNc2c3ccccc3nc3ccccc23)CC1
inhibition [1]: 23%
inhibition [2]: 11.7%
inhibition [3]: 14.6%

CCNc1cc(C(=O)N[C@@H](Cc2ccccc2)[C@H](O)CNC(C)(C)CSCC(C)C)cc(N2CCCC2=O)c1
inhibition [1]: 1.84%
inhibition [2]: 2.11%
inhibition [3]: -1.53%

COc1ccc2nccc(C(=O)NC3CCC(CCN4CCc5cc(C#N)ccc5C4)CC3)c2c1 (stereo unspecified)
inhibition [1]: 7.23%
inhibition [2]: 5.23%
inhibition [3]: 6.71%

CSc1ccc2ccccc2c1CNCCCCCCNCc1c(SC)ccc2ccccc12
inhibition [1]: 1.24%
inhibition [2]: 0.13%
inhibition [3]: 1.41%

CC1(CCc2ccccc2)N=C(N)N(Cc2ccccc2)C(=O)C1c1ccc(Cl)c(Cl)c1 (stereo unspecified)
inhibition [1]: 3.32%
inhibition [2]: 2.08%
inhibition [3]: 0.94%

Oc1cccc(-c2nc(-c3ccccc3)c(-c3ccc(Oc4ccc(-c5[nH]c(-c6cccc(O)c6)nc5-c5ccccc5)cc4)cc3)[nH]2)c1
inhibition [1]: 1.24%
inhibition [2]: 2.89%
inhibition [3]: 1.33%

COc1ccc(-c2ccc(CNC(=O)c3ccc(Cl)cc3)c(F)c2)cc1CN1CCCN(C)CC1
inhibition [1]: 3.27%
inhibition [2]: 0.3%
inhibition [3]: 1.71%

CN(C)CCC(O)C=C(c1ccc(Cl)cc1)c1ccc(Cl)cc1 (stereo unspecified)
inhibition [1]: 9.31%
inhibition [2]: 7.5%
inhibition [3]: 4.86%

NC(=O)c1cccc(Nc2nccc(Nc3ccc(Oc4ccc5ccccc5c4)cc3)n2)c1
inhibition [1]: 5.67%
inhibition [2]: 4.45%
inhibition [3]: 0.97%

Fc1ccc(-c2nc(NCc3cccc(C(F)(F)F)c3)nn2-c2cccc(C(F)(F)F)c2)cc1C(F)(F)F
inhibition [1]: 1.81%
inhibition [2]: 1.48%
inhibition [3]: 2.56%

Cc1cccc2nc(-c3ccc(-c4ccc(NC(=O)Nc5ccc(F)c(F)c5F)cc4)cc3)[nH]c12
inhibition [1]: 8.48%
inhibition [2]: 8.02%
inhibition [3]: 7.14%

N=C(NCCCc1ccccc1)c1cccc(C(=N)NCCCc2ccccc2)n1
inhibition [1]: -0.39%
inhibition [2]: -1.1%
inhibition [3]: -0.17%

O=C(O)c1cc(C(F)(F)F)co1
inhibition [1]: -2.13%
inhibition [2]: -1.54%
inhibition [3]: -0.54%

CC(C)[C@H](NC(=O)c1c(F)cccc1F)C(=O)Nc1ccc(Cc2nc3ccccc3s2)cc1
inhibition [1]: 4.82%
inhibition [2]: 4.54%
inhibition [3]: 4.17%

NCc1ccc(CNCc2ccc(-c3ccc(-c4nc5cc(C(F)(F)F)ccc5[nH]4)s3)cc2)cc1
inhibition [1]: 0.59%
inhibition [2]: 1.45%
inhibition [3]: 0.6%

CC(C)(C)c1ccc(CNC(=O)c2cc(CNC3CCNCC3)ccc2O)cc1
inhibition [1]: 1.45%
inhibition [2]: 1.01%
inhibition [3]: 0.22%

CC(C)CC1c2[nH]c3ccccc3c(=O)c2CN1C(=O)OC(C)(C)C (stereo unspecified)
inhibition [1]: 2.72%
inhibition [2]: 2.68%
inhibition [3]: 1.8%

Cc1cc(CN2C(=O)C(c3ccccc3)(c3ccccc3)N=C2N)c(C(F)(F)F)o1
inhibition [1]: 6.61%
inhibition [2]: 9.85%
inhibition [3]: 6.9%

CN(C)CCOc1ccc2c(c1)CN(C)CC2c1ccccc1 (stereo unspecified)
inhibition [1]: 1.17%
inhibition [2]: 0.33%
inhibition [3]: 0.03%

Cn1ccc2c3c(N)nc(N)nc3ccc21
inhibition [1]: 0.43%
inhibition [2]: 1.8%
inhibition [3]: 1.34%

c1ccc(-c2nc(NCCCn3ccnc3)cc(-c3ccncc3)n2)cc1
inhibition [1]: 3.22%
inhibition [2]: 4.55%
inhibition [3]: 1.25%

O=C(NC1CCN(Cc2ccccc2)CC1)c1ccc(-c2nc3cc(Cl)c(F)cc3[nH]2)s1
inhibition [1]: 3.32%
inhibition [2]: 3.3%
inhibition [3]: 4.27%

O=S(=O)(Nc1cccc(CCN2CCC(N3CCCCC3)CC2)c1)c1ccccc1C(F)(F)F
inhibition [1]: 1.15%
inhibition [2]: 0.31%
inhibition [3]: -2.06%

CN1C(=O)C(=O)N(CCCCCONC(=N)N)C1=S
inhibition [1]: 9.86%
inhibition [2]: 6.2%
inhibition [3]: 9.97%

Cc1cc(N[C@@H](CC(C)C)C(=O)NCc2cccs2)nc(NCCc2cccs2)n1
inhibition [1]: 7.52%
inhibition [2]: 5.28%
inhibition [3]: 3.84%

COc1cccc(-c2cnc(-c3ccncc3)nc2C2CCN(Cc3ccc(NC(C)=O)cc3)CC2)c1
inhibition [1]: 3.49%
inhibition [2]: 4.22%
inhibition [3]: 1.53%

CCn1c(Sc2ccc(C#N)c([N+](=O)[O-])c2)nnc1-c1cccc(Cl)c1
inhibition [1]: 16.9%
inhibition [2]: 14.9%
inhibition [3]: 11.8%

O=C(N[C@H]1CCN(Cc2ccc(OCCN3CCCC3)c(Cl)c2)C1)c1ccc(Cl)c(Cl)c1
inhibition [1]: 8.03%
inhibition [2]: 16.6%
inhibition [3]: 6.8%

CN1CCC(NCc2cccc(-c3cccc(-c4nc5cc(C(F)(F)F)ccc5[nH]4)c3)c2)CC1
inhibition [1]: 2.34%
inhibition [2]: 0.79%
inhibition [3]: 1.42%

CC(=O)Nc1cccc(Nc2c3ccccc3nc3ccccc23)c1
inhibition [1]: 1.69%
inhibition [2]: 3.82%
inhibition [3]: 0.54%
